Measured values from PubChem BioAssay (Tox21).
Records with an inconclusive call do not appear. Activity calls are given as the source filed them. Calls come from the whole dose curve; as a rule, active = well fitted activation curve with a large enough effect in the signal ratio in the repeat runs (not every such curve was filed as active); inconclusive = weak or mixed curves; inactive = flat fitted curve, though single readings scatter; the % refers to the signal ratio. Where a SMILES comes first, the peptide text is derived from it. [ ]: non-standard residue; d: D form. pGlu = O=C1CC[C@@H](C(=O)O)N1

Assay: qHTS assay to identify small molecule agonists of the hypoxia (HIF-1) signaling pathway (AID 1224846)
Settings: HRE-bla ME-180 cells, beta-lactamase ratio, 17 h; series mostly up to 76.8 µM
Excerpt: U.S. Tox21 Program National Center for Advancing Translational Sciences [NCATS] NIH Chemical Genomics Center [NCGC] U.S. Environmental Protection Agency [EPA] National Institutes of Environmental Health Sciences [NIEHS] National Toxicology Program [NTP] U.S. Food and Drug Administration [FDA] Tox21 Assay Overview: Hypoxia-inducible factor-1 (HIF-1) is the major hypoxia-regulated transcription factor that controls cellular responses to low oxygen concentration. HIF-1 is composed of two subunits: hypoxia responsive HIF-1-alpha and constitutively expressed HIF-1-beta, which is also known as aryl hydrocarbon receptor nuclear translocator. During hypoxic conditions, HIF-1-alpha heterodimerizes with HIF-1-beta and translocates into the nucleus where the HIF-1 complex binds to the hypoxia-response element (HRE) and activates expression of target genes such as VEGF (vascular endothelial growth factor). The HIF-1 pathway is essential to normal growth and development, and is involved in the pathophysiology of cancer, inflammation, and ischemia. Using a beta-lactamase reporter-gene under control of the hypoxia response element, a cell-based assay [CellSensor(TM) HRE-bla ME-180 from Life Technologies, Carlsbad, CA] was used to measure hypoxia-induced signaling. Tox21 10K library compounds were measured for their ability to induce the reporter gene activity.
Tox21 Assay Protocol Summary: HRE-bla ME-180 cells were dispensed at 2,000 cells per well in 6 uL of assay medium containing 0.5% dialyzed FBS into black wall/clear-bottom 1536-well plates using a Multidrop Combi (Thermo Scientific, Waltham, MA) dispenser. After the assay plates were incubated at 37C and 5% CO2 for 5 hrs, 23 nL of compounds dissolved in DMSO, positive controls or DMSO only was transferred to each well of the assay plate using a Pintool station (Kalypsys, San Diego, CA). The assay plates were incubated at 37C and 5% CO2 for 17 hrs. One uL of LiveBLAzerTM B/G FRET substrate (CCF4-AM) (Life Technologies) was added to each well using a Flying Reagent Dispenser (Aurora Discovery, San Diego, CA).

SMILES	outcome
CC(C)CC(C)(N)C#N (stereo not given)	inactive
Cc1ncc([C@@H](CCCCCCc2ccc3c(n2)NCCC3)CC(=O)O)cn1	inactive
CCCCCCCC1CCCC1=O (stereo not given)	inactive
CCCCCC(=O)OCCc1ccccc1	inactive
CC(C)=CCC/C(C)=C/C#N	inactive
CCC(=O)OCc1ccccc1	inactive
O=S(=O)(O)c1cccc(S(=O)(=O)O)c1	inactive
CC(CC=O)CC(C)(C)C (stereo not given)	inactive
Nc1ccn([C@@H]2O[C@H](CO)[C@@H](O)C2(F)F)c(=O)n1	inactive
CCOC(=O)C(=O)CCCCCCl	inactive
O=C1NC(=O)C2CC=CCC12 (stereo not given)	inactive
C[N+](C)(CCOc1ccccc1)Cc1cccs1	inactive
CCOC(=O)c1ccccc1	inactive
CCCOC(=O)CC	inactive
COc1ccc2cc1Oc1cc3c(cc1OC)CC[N+](C)(C)[C@H]3Cc1ccc(cc1)Oc1c(OC)c(OC)cc3c1[C@@H](C2)[N+](C)(C)CC3	inactive
CN(C)CCCCCCN(C)C	inactive
Nc1ccccn1	inactive
O=C(O)CCSCCC(=O)O	inactive
CCO[Si](OCC)(OCC)c1ccccc1	inactive
CCCCc1nc(Cl)c(CO)n1Cc1ccc(-c2ccccc2-c2nn[nH]n2)cc1	inactive

SMILES	outcome
C[C@@H]1C[C@H]2[C@@H]3C[C@H](F)C4=CC(=O)C(Cl)=C[C@]4(C)[C@@]3(F)[C@@H](O)C[C@]2(C)[C@@]1(O)C(=O)CO	inactive
CC(=O)N1C[C@H](O)C[C@H]1C(=O)O	inactive
CC(C)c1ccc2ncccc2c1	inactive
NO	inactive
CCNC(=O)[C@@H]1CCCN1C(=O)[C@H](CCCN=C(N)N)NC(=O)[C@H](CC(C)C)NC(=O)CNC(=O)[C@H](Cc1ccc(O)cc1)NC(=O)[C@H](CO)NC(=O)[C@H](Cc1c[nH]c2ccccc12)NC(=O)[C@H](Cc1cnc[nH]1)NC(=O)[C@@H]1CCC(=O)N1 ([pGlu]HWSYGLRP-NHEt)	inactive
CC1=NN(c2cccc(S(=O)(=O)O)c2)C(=O)C1	inactive
O=[N+]([O-])c1ccc(/C=N\O)o1	inactive
O=C(O)CC(C(=O)O)S(=O)(=O)O (stereo not given)	inactive
O=C(O)c1cc(C(=O)O)cc(C(=O)O)c1	inactive
COc1c(N2CCNC(C)C2)c(F)cc2c(=O)c(C(=O)O)cn(C3CC3)c12 (stereo not given)	inactive
CC(C)(C)OC(=O)c1cccc(N)c1	inactive
c1ccc(Cc2ccccc2)cc1	inactive
CC/C=C\CCOC(C)OCC (stereo not given)	inactive
CC(N)C12CC3CC(CC(C3)C1)C2 (stereo not given)	inactive
CC(=O)c1ccc2ccccc2c1	inactive
CC(C)(C)c1ccc(-c2ccc(C(C)(C)C)cc2)cc1	inactive
CC(C)[C@H]1CC[C@@H](C)CC1=O	inactive
CCN(Cc1ccccc1)c1ccccc1	inactive
c1ccc(CCc2ccccc2)cc1	inactive
O=[N+]([O-])c1cncn1CCN1CCOCC1	inactive
